# Screens (PubChem)
# This is a sample that favours compounds with a hit; in the whole collection about 21% have one here.
# CHX counter: counter-screen for Shiga toxin inhibitors: cycloheximide protein synthesis inhibition; actives 12% (n = 300,000); max response, %; cell reporter, cycloheximide protein synthesis inhibition counterscreen; in the data active = max response mostly above about 13%, no sharp cut-off; inactive = mostly below about 14%; note: read at 38.3 µM for the half of the compounds with a filed dose; 0% is about no effect
# NS1 function inh: blocks influenza NS1 protein function; Potency, µM (series often up to 46.1 µM), for the others: top-dose activity, positive = more growth; actives 0.4% (n = 270,000); AID 2326; calls by dose curve; note: potency is the fitted concentration of half-maximal effect; actives are rising curves; nearly all actives have a fitted effect of over 50% in size
#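 A cell-based growth assay was used: compounds that relieve NS1-induced slow growth of budding yeast raise OD600. Assay medium was yeast nitrogen base with ammonium sulphate and -URA supplement, pH 6.0, with 2% galactose.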
# Pf growth 96h: inhibits malaria parasite growth, 96 h | P. falciparum luciferase reporter growth, 96 h | Potency, µM (doses to about 28.7 µM), for the others: at the top dose activity change, negative = inhibition, actives largely listed as inhibitors | actives 6.9% (n = 320,000) | AID 504834; note: potency is the fitted concentration of half-maximal effect; % is set by controls: 0 for no effect and ±100 for the full control effect
#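 Cell-based qHTS: luciferase-tagged P. falciparum in erythrocytes (2% hematocrit, 0.05% parasitemia final) incubated with compounds for 96 hours, 37 C, 5% CO2; luciferase detection reagent then added and luminescence measured.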
# Sm TGR block: inhibitors of Schistosoma mansoni thioredoxin glutathione reductase; purified TGR, DTNB reduction, TNB absorbance 405 nm; actives 3% (n = 360,000); Potency, µM (doses to about 114 µM), for the others: at the highest dose activity change, negative = inhibition, most hits filed as inhibitors; Q962Y6; note: potency is the fitted concentration of half-maximal effect; % is set by controls: 0 for no effect and ±100 for the full control effect; nearly all actives have a fitted effect of over 60% in size
#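 First, TGR (20 nM dispensed) and NADPH were mixed with compound. Second, a 15 min room-temperature incubation followed. Third, further NADPH and then DTNB were added to start the reaction. Finally, TNB absorbance was monitored kinetically.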
# Pf growth 48h: P. falciparum growth inhibition at 48 hours (one generation); P. falciparum luciferase growth in erythrocytes, 48 h; Potency, µM (doses to about 28.7 µM), inactives show at the top dose activity change, negative = inhibition, hits mostly inhibitors; actives 5.9% (n = 310,000); note: potency is the fitted concentration of half-maximal effect; % is set by controls: 0 for no effect and ±100 for the full control effect
#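 Luciferase-expressing P. falciparum in infected erythrocytes (2% hematocrit, 0.1% parasitemia final) in RPMI 1640/0.5% Albumax were exposed to compound for 48 hours at 37 C, 5% CO2; growth read as luminescence.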
# Shiga toxin inh: inhibitors of Shiga toxin in Vero cells; Vero cells, Shiga toxin protein synthesis inhibition reporter; inhibition, % at 38.7 µM; actives 9.2% (n = 290,000); AID 2315; in the data active = inhibition mostly above about 28%, no sharp cut-off; inactive = mostly below about 43%; note: 0% is about no effect
# Numbers without * were called inactive; ? = inconclusive; nt = not tested or not shown; [ ] = dose if it differs, or a comment. Unless noted, calls come from the whole dose curve; as a rule, active = well fitted curve in the direction sought with a large enough effect; inconclusive = small, poorly fitted or top-dose-only effect, or another doubt; inactive = no such curve, though single readings can be large; an effect the other way counts as inactive or inconclusive.
SMILES,CHX counter,NS1 function inh,Pf growth 96h,Sm TGR block,Pf growth 48h,Shiga toxin inh
NC(=O)[C@@H]1CCCN1Cc1nc(-c2cccs2)no1,-2.6,-2.0%,-10.9%,3.1%,46.5%,-13.7
CC(=O)N1C=CN(C(C)=O)C(c2cn(C)c3ccccc23)C1c1cn(C)c2ccccc12 (stereo unspecified),-4.2,?,80.3%,1.5%,3.29µM*,-3.9
C/C(=N\NC(=O)c1ccccc1)c1ccc(N2CCCCC2)cc1,48.3*,4.8%,44.4%,4.1%,39.7%,77.3*
Cc1ccc(Cl)cc1N1CCN(S(=O)(=O)c2ccc3[nH]c4c(c3c2)CCCCC4)CC1,nt,nt,nt,1.4%,nt,nt
COc1cc(-c2nc3ccccn3c2/N=C/c2cccc(OC)c2O)ccc1O,22.7*,nt,53.7%,-15.3%,4.5%,54.4
O=C(NNC(=S)Nc1ccccc1)c1ccc2ncccc2c1,37.4*,nt,340.3%,-7.5%,267.1%,56.3*
C/C(CCN1CCc2nc(-c3ccccc3)c(-c3ccccc3)cc2C1)=N\O[C@@H](C)c1cc(-c2c(C)cc(C)cc2C)no1,-3.7,?,13.1µM*,-3.1%,?,-2.6
O=C(CN(CCN1CCOCC1)C(=O)Cn1nnc(-c2ccc(F)cc2)n1)NC1CCCCC1,4.0,-13.7%,6.57µM*,14.6%[11.4 µM],nt,15.8
CC(O)c1cccc(NC(=O)CC(c2ccccc2)c2ccccc2)c1 (stereo unspecified),-1.5,21.0%,?,-17.9%,-7.7%,-6.8
CC1CCCCC1NC(=O)C1CCC(CNS(=O)(=O)c2ccccc2)CC1 (stereo unspecified),-1.8,-2.1%,?,4.8%,-22.1%,-5.1
CCOC(=O)c1sc(N2C(=O)c3oc4ccc(C)cc4c(=O)c3C2c2ccccc2F)nc1C (stereo unspecified),nt,nt,nt,-4.2%,nt,nt
CC(=O)N1c2ccccc2-c2nc3ccccc3n2C1C (stereo unspecified),1.3,-3.5%,-11.6%,-0.9%,-1.6%,5.6
CSc1ccc(COC(=O)c2cc([N+](=O)[O-])ccc2N2CCOCC2)cc1,nt,nt,?,6.0%,?,nt
CC(OC(=O)c1ccccc1C(=O)N(C)c1ccccc1)C(=O)Nc1ccc(C(N)=O)cc1 (stereo unspecified),nt,nt,?,-7.0%,2.0%,nt
O=C(O)c1cccc([N+](=O)[O-])c1C(=O)Nc1nc2ccccc2s1,6.1,nt,47.2%,7.9%,10.5%,34.2
Cc1cc(C)n2nc(C(=O)Nc3ccc4c(c3)OCO4)nc2n1,31.6*,?,4.8%,1.2%,52.8%,61.1*
COc1ccc(Nc2ccc(C(F)(F)F)cc2[N+](=O)[O-])cn1,8.0,14.9%,-7.8%,-16.9%,-9.5%,-32.5
O=C(N/N=C/c1ccc[nH]1)c1ccc2c(c1)OCO2,36.9*,nt,122.5%,-3.6%,176.7%,109.2*
Cc1ccc(NC(=O)c2cnc(N3CCCC3)nc2C)cc1F,nt,nt,nt,1.3%,nt,nt
CCOC(=O)N1CCC(NC(=O)CS(=O)Cc2nc(-c3ccc(C)cc3)oc2C)CC1 (stereo unspecified),1.0,18.3%,?,44.7µM*,-22.9%,9.4
COc1cc(/C=C2\CCC(C3CCCC3)C2=O)cc(OC)c1OC (stereo unspecified),-1.9,1.8%,0.0%,-23.1%,-20.4%,-1.1
COc1ccc(-c2cn(-c3ccc(OC)cc3)c3[n+]2-c2ccccc2CC3)cc1,-1.4,11.4%,0.415µM*,-9.8%,1.17µM*,-4.5
O=c1nccc(N/N=C/c2cccc(O)c2)[nH]1,26.3*,2.2%,44.4%,0.7%,69.8%,2.3
C=CCn1c(SCC(=O)N2CCOCC2)nc2scc(-c3ccco3)c2c1=O,-1.6,12.8%,20.0%,4.47µM*,0.0%,-3.3
CCC(=O)c1ccc(N2CCN(C(=O)COc3ccccc3F)CC2)c(F)c1,-1.3,-13.2%,29.6%,2.4%[57.1 µM],?,-20.6
SMILES,CHX counter,NS1 function inh,Pf growth 96h,Sm TGR block,Pf growth 48h,Shiga toxin inh
COc1ccc(NC(C)=O)cc1S(=O)(=O)N1CCN(C(=O)c2ccccc2F)CC1,-2.2,3.8%,?,-5.2%,2.08µM*,-2.7
CCOc1ccc(OCC)c(NC(=O)CCc2nc3cccnc3n2-c2ccccc2)c1,nt,nt,nt,-2.1%,nt,nt
Cc1ccc(C)c(NC(=O)COc2cccc3c2CCN(Cc2ccccc2C)C3=O)c1,1.9,5.7%,10.4µM*,-1.6%,?,-10.6
Cc1ccc(SCc2cn3cccnc3n2)cc1,40.5*,-46.7%,99.8%,0.5%,85.2%,56.8*
COc1ccc(-c2[nH]ncc2C=O)cc1OC,5.1,nt,0.0%,1.5%,14.6%[5.75 µM],-4.4
O=C(NC(=S)Nc1ccc2nc[nH]c2c1)c1ccccc1,22.1*,1.3%,147.3%,-89.2%,103.0%,50.5*
CN(Cc1ccco1)S(=O)(=O)c1cc(F)ccc1CN1C(=O)c2cccnc2C1=O,-4.1,-8.2%,-8.4%,0.0%,19.4%,-19.5
